The whole screen tested about 220,000 compounds, of which about 8,200 (3.7%) were called active.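 The calls were made as follows: active = compounds that reduced the stress-induced luciferase reporter signal by more than about 70% of percent inhibition (limit read from the data); inactive = the rest.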 This excerpt belongs to a sample that is enriched for actives.
test: blockers of ER-stress CHOP reporter expression – cell-based, unfolded protein response, luciferase reporter, primary screen (AID 2732); details: CHO-K1 CHOP-promoter luciferase, tunicamycin-induced, 15-18 h; at 10 µM; hits give high values;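 also: 0% = tunicamycin plus vehicle and 100% = wells without tunicamycin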

Structure (SMILES)	inhibition
NC(=O)COc1ccc(NC(=O)c2ccccc2-c2ccccc2)cc1	6.67% (inactive)
O=C(Nc1ccc(F)cc1)c1cc2c(s1)CCCC2	10.4% (inactive)
O=C(Nc1cccnc1)c1cccc(S(=O)(=O)N2CCCC2)c1	1.13% (inactive)
Cc1cc(NC(=O)OC(C)C)ccc1-c1ccc(NC(=O)OC(C)C)cc1C	25.1% (inactive)
COc1ccc(-n2c(SCC(=O)Nc3sc4c(c3C#N)CCCC4)nnc2-c2ccc(O)cc2)cc1	106% (active)
C/C=C(/C)C(=O)Nc1cccc(C2=NOC3(C2)C[C@@H](C(N)=O)N(C(=O)C2(C)CC2)C3)c1 (stereo not given in full)	-8.38% (inactive)
O=C(COC(=O)c1ccc(S(=O)(=O)Nc2ccccc2)cc1)NCC1CCCO1 (stereo not given)	0.29% (inactive)
Cc1ccc(-n2ncc3c(N4CCN(c5ccc(F)cc5)CC4)ncnc32)c(C)c1	83.8% (active)
Cc1cc(C)cc(NS(=O)(=O)c2ccc(Oc3ncc(C(F)(F)F)cc3Cl)cc2)c1	90.3% (active)
Cc1cccc(OCc2nnc(SCc3nc4cc(C(F)(F)F)ccc4c(=O)[nH]3)o2)c1	104% (active)
CCOC(=O)NNc1cc(C(F)(F)F)ccn1	-10.6% (inactive)
O=C(NCC1CCCO1)c1cc(-c2ccccc2)nc2ccccc12 (stereo not given)	1.14% (inactive)
COc1ccc(Cl)cc1NC(=O)CCN1CCOCC1	5.05% (inactive)
FC(F)(F)c1cc(-c2cccs2)nc(NCc2ccco2)n1	52.2% (inactive)
Cn1nccc1NC(=O)CC(CC(=O)O)c1ccccc1 (stereo not given)	25.4% (inactive)
COc1cccc(OC)c1C(=O)Nc1ccc(N2CCCCC2)cc1	15.2% (inactive)
CC(C)(C)c1ccc(CCC2OCC(CN3CCOCC3)O2)cc1 (stereo not given)	3.73% (inactive)
COc1ccc(-c2nc(CS(=O)CC(=O)N3CCc4ccccc4C3)c(C)o2)cc1 (stereo not given)	86.5% (active)
Cc1ccc(-n2c(SCC(=O)Nc3ccc4c(c3)OCO4)nnc2-c2ccccn2)cc1	23% (inactive)
COc1cccc(CNCCc2c[nH]c3ccccc23)c1OCc1ccccc1F	12.6% (inactive)
O=C(/C=C/Sc1ncn[nH]1)c1ccc(Cl)cc1	105% (active)
O=C(Nc1n[nH]c(C(F)(F)F)n1)c1cccs1	3.43% (inactive)
CCn1c(SCC(=O)Nc2cccc(F)c2)nnc1-c1cc2cc(Br)ccc2o1	72.8% (active)
O=C(NCCN1CCN(Cc2ccccc2)CC1)c1cc2c(=O)[nH]c3ccccc3c2s1	21.6% (inactive)

Structure (SMILES)	inhibition
COc1ccc2c(c1)c1ncn(Cc3ccccn3)c(=O)c1n2C	18.8% (inactive)
NC(=O)c1ccc(-c2csnn2)cc1	9.46% (inactive)
Cc1cc(=O)[nH]c(SCC(=O)Nc2ccc(Br)cc2)n1	28.6% (inactive)
COc1ccc(NS(=O)(=O)c2ccc(Oc3c(C#N)cccc3C#N)cc2)cc1	54.8% (inactive)
CC1(C)CCSC(/C=C/c2ccccc2)=N1	-147% (inactive)
CC(CC(=O)Nc1cc(C(F)(F)F)ccc1Cl)c1ccccc1 (stereo not given)	54.4% (inactive)
CC(C)(C)C(=O)NNC(=O)c1ccc(Oc2cc(Cl)cc(Cl)c2)o1	1.32% (inactive)
COc1ccc(Nc2nc(Cl)nc(NCc3ccco3)n2)cc1	85% (active)
O=C1NC(Nc2nc3ccccc3s2)(C(F)(F)F)C(=O)N1C1CCCCC1 (stereo not given)	78.6% (active)
CCOC(=O)CC1C(=O)NCCN1c1nc2c(C)cccn2c(=O)c1/C=C1\SC(=S)N(C(C)CC)C1=O (stereo not given)	5.91% (inactive)
CC(C)c1nc(SCC(=O)NC(=O)NC(C)(C)C)n[nH]1	18.7% (inactive)
Nc1ccccc1Sc1cc(Cl)nnc1Cl	20% (inactive)
O=C(Cc1ccccc1)Nc1c(Cl)ccc2nsnc12	-1.48% (inactive)
C/C(=N\OC(=O)c1ccccc1)c1c(C)nc2cc(C)ccn12	15.7% (inactive)
CCOC(=O)CC(=O)CSc1nc(-c2ccccc2)cc(-c2ccc(Cl)cc2)c1C#N	-3.89% (inactive)
Cn1c(SCC(=O)Nc2ccc(Br)cc2F)nnc1-c1ccco1	24.1% (inactive)
Cc1ccc(-c2noc(CSc3nnc(-c4cccs4)n3C)n2)cc1	-8.68% (inactive)
Cc1ccc(Nc2cc(C)nc3c(C)ccc([N+](=O)[O-])c23)cc1	71.4% (active)
O=C(O)CCn1c(O)c(C=C2N=c3ccccc3=N2)sc1=S	80.2% (active)
O=C(NCCN1CCOCC1)c1ccc2c(c1)N(Cc1ccc(Cl)cc1)CCS2	15% (inactive)
COc1ccc(OC)c(-n2c(-c3ccn[nH]3)n[nH]c2=S)c1	12.3% (inactive)
Cc1nc(SCC(=O)c2ccccc2)c([N+](=O)[O-])[nH]1	7.53% (inactive)
O=C(Nc1ccccc1C(=O)N1CCOCC1)c1ccc(CSc2ccccc2)cc1	-8.2% (inactive)
CCC/C(C)=N\Nc1nc2c(c(=O)n(C)c(=O)n2C)n1C	6.66% (inactive)

Structure (SMILES)	inhibition
Cc1ccc(NC(=S)NCc2ccccc2Cl)c(C)c1	21.4% (inactive)
COc1ccc(C(=O)CN2C(=O)NC(C)(c3ccc(C)cc3)C2=O)cc1OC (stereo not given)	15.7% (inactive)
CC(=O)c1c(C)[nH]c(C(=O)COC(=O)c2cccc(S(=O)(=O)N(C)c3ccccc3)c2)c1C	86.8% (active)
NNC(=O)COc1ccc(C2SCCS2)cc1	18.6% (inactive)
Cc1ccc(-c2noc(CN3CCN(Cc4ccccc4)CC3)n2)cc1	38.4% (inactive)
COc1ccc(S(=O)(=O)N2CCCC2)c(C)c1C	31.7% (inactive)
O=C(Nc1ccccc1Cl)c1ccc2nsnc2c1	-20.7% (inactive)
O=C(c1ccco1)N1CCN(CCOc2ccccc2)CC1	1.67% (inactive)
O=C(Nc1ccc(-c2csc(Nc3cccc(C(F)(F)F)c3)n2)cc1)c1cccc(C(F)(F)F)c1	21.4% (inactive)
O=C(NCCc1ccccc1)Oc1ccc(Cl)cc1	-12.7% (inactive)
COc1ccc2c(c1)C(C)=CC(C)(C)N2C(=O)Nc1ccccc1	7.45% (inactive)
Cc1cc(-n2cnc(-c3cn(C)nc3C)n2)no1	-11.3% (inactive)
CC1C(=O)NC(=O)C1c1ccccc1 (stereo not given)	8.56% (inactive)
Cc1ccc(-c2c[n+](CC(=O)Nc3ccccc3)c3n2CCC3)cc1	16.6% (inactive)
Cn1c2ccc(F)cc2c2nnc(NN)nc21	13.9% (inactive)
Cc1ccc(S(=O)(=O)N2CCN(C(=O)c3cccs3)CC2)cc1	18.5% (inactive)
CCOc1cc2c(Cl)ncnc2c(OCC)c1OCC	23.1% (inactive)
COc1ccc(Cn2c(O)c(/C=C3/C=CC=N3)c(=O)[nH]c2=O)cc1	1.57% (inactive)
Cc1cccc(-[n+]2c(-c3cccc(Br)c3)[nH]c3nc4ccccc4nc32)c1	18.3% (inactive)
O=c1[nH]nc(SCCS(=O)(=O)c2ccc(F)cc2)n1-c1ccccc1C(F)(F)F	10.5% (inactive)
CC(Nc1nc(N2CCCC2)nc2ccccc12)c1ccccc1 (stereo not given)	34.2% (inactive)
CC(C)=NN1C(=O)c2ccccc2NC1(C)C	2.15% (inactive)
Oc1c(CN2CCN(c3ccc(F)cc3)CC2)cc(Cl)c2cccnc12	92% (active)
O=C(CCCN1C(=O)/C(=C\c2ccco2)SC1=S)Nc1cccc2ccccc12	73.2% (active)

Structure (SMILES)	inhibition
COc1ccc(COC(=O)c2n[nH]c3ccccc23)cc1F	97.2% (active)
CSC1=NCCN1C(=O)Cc1cccc2ccccc12	13.7% (inactive)
CC(=O)Nc1ccc(C(=O)/C=C/c2ccc[nH]2)cc1	-14.3% (inactive)
CCCCN1C(=O)/C(=C/C=C2/C=Cc3ccccc3N2CC)SC1=S	70.5% (active)
O=C(C1CC1)N1CCN=C1SCc1ccc(Cl)cc1	5.04% (inactive)
C/C(Cl)=C\Cn1c(Nc2cccc(C)c2)nc2c1c(=O)n(C)c(=O)n2C	76.1% (active)
CC(C)(C)NC(=O)NC(=O)COC(=O)C1(C)CC1(Cl)Cl (stereo not given)	6.38% (inactive)
C=CCOc1nc2c(c(=O)n(C)c(=O)n2C)n1Cc1ccc(Cl)cc1Cl	93.2% (active)
Nc1ccc(N=Nc2ccccc2Cl)c(N)n1	-4.49% (inactive)
COc1ccc(OC)c(C(=O)c2ccc(Cl)cc2)c1	9.86% (inactive)
COc1cc2c(cc1OC)C(/C=C/c1ccco1)=NCC2	1.07% (inactive)
CNc1ccc([N+](=O)[O-])cc1C(=O)O	-14.2% (inactive)
COc1ccc2c(c1)C(=C(C#N)C#N)C(=O)N2CCc1ccccc1	-16.5% (inactive)
Cc1cccc(OCCC(=O)Nc2cc(S(=O)(=O)N3CCCCC3)ccc2N2CCOCC2)c1	40.4% (inactive)
Cc1cc(Oc2ccc(Cl)cc2)nc(SCC(=O)c2ccccc2)n1	70.2% (active)
CC(=O)c1ccc(S(=O)(=O)N2CCN(C(=O)/C=C/c3ccc4ccccc4n3)CC2)cc1	60% (inactive)
COc1cc(/C=C(\C#N)C(=O)Nc2ccc3ccccc3c2)c([N+](=O)[O-])cc1OC	-24.5% (inactive)
COc1ccc(Nc2cc(Cl)ccc2C(=O)O)cn1	9.7% (inactive)
CCCc1nc2ccccc2c(C(=O)OCc2nnc(-c3cc(OC)c(OC)c(OC)c3)o2)c1CC	58% (inactive)
O=C(Nc1nnc(COc2ccccc2)s1)Nc1ccccc1F	96.7% (active)
C/C(=N\NC(=S)NCc1ccccc1)c1ccc(Cl)cc1	16.1% (inactive)
COc1ccccc1C1C2=C(COC2=O)Nc2cc3c(cc21)OCO3 (stereo not given)	23.1% (inactive)
NC(N)=N/N=C/c1ccc(OCc2ccc(Cl)cc2Cl)cc1	108% (active)

— PubChem BioAssay AID2732 (Emory University Molecular Libraries Screening Center, 2010)
